This excerpt belongs to a sample that is enriched for hits.
VHR inh color: inhibitors of human VHR1 phosphatase (DUSP3) | recombinant VHR phosphatase, colorimetric substrate read-out | inhibition, % at 20 µM | hit rate 0.7% among 50,000; in the data active means inhibition above about 60%
Target sequence (P51452 whole entry, looked up): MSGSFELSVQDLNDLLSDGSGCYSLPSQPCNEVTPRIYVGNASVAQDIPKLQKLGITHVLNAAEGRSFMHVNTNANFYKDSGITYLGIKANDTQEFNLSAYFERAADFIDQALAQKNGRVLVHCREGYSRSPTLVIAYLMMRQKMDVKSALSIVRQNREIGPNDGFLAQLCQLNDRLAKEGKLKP
The depositor's hits bear a star.

SMILES	VHR inh color
CN1CCO/C1=C(C#N)\C=C1/C(=O)N(c2c(Cl)cccc2Cl)c2ccccc21	-7
COc1ccc(NC(=O)C2C3CCC4C(CCC32)C4(Cl)Cl)cc1 (stereo not given)	-11
Cc1c(C)c2ccc(OC(C)C(=O)c3ccccc3)cc2oc1=O (stereo not given)	-17
COC(=O)c1ccc(/C=C2\C(=O)NC(=S)N(c3ccc(Br)cc3C)C2=O)cc1	9
CCOC(=O)c1c(NC(=O)c2cccc(OC)c2)sc(C(=O)Nc2ccccc2OC)c1C	1
O=C1/C(=C/c2ccc(Cl)cc2)SC(=S)N1CCS(=O)(=O)O	80*
CC(C)=CCCC1=CCC2(C)C(=O)NNC(=O)C2C1 (stereo not given)	-7
CCN(CC)c1ccc(Nc2nc(-c3c(C)nc4ccccn34)cs2)cc1	55
COc1ccc(S(=O)(=O)/N=C2C=C/C(=N\S(=O)(=O)c3ccc(OC)cc3)C=C/2Cl)cc1	-16
Cc1cccc(OCCOc2ccccc2/C=N/n2cnnc2)c1	-10
Cc1ccc(C(=O)Nc2sc3c(c2C(=O)N2CCC(C(N)=O)CC2)CCCC3)cc1	37
COc1ccc(-c2nc3cc(NC(=O)c4ccc(F)cc4)ccc3o2)cc1Cl	4
Cc1ccc(C)n1-c1cc(C(=O)O)ccc1Cl	83*
CCc1ccc(OCC(=O)Nc2ccccc2C(F)(F)F)cc1	112*
CCOc1cc(/C=N/n2cnnc2)ccc1OCc1cccc2ccccc12	112*
CC(=O)SCCC(=O)N1CCn2c3c(c4cc(C)ccc42)CCCC31 (stereo not given)	-3
COC(=O)c1ccc2c(c1)C1C=CCC1C(c1cccc3ccccc13)N2 (stereo not given)	47
O=C(Nc1cccc(Br)c1)/C(=C\c1cccs1)NC(=O)c1cccs1	-14
Cc1ccc(/C=C2\C(=O)NC(=S)N(c3ccc(Br)cc3C)C2=O)o1	82*
Cc1ccc(C)n1-c1ccc(Cl)cc1C(=O)O	85*
Cc1cc(/C=C2/NC(=S)NC2=O)c(C)n1-c1ccc(Br)cc1	-24
Cc1cccc(NC(=O)C(C)Oc2ccccc2)c1C (stereo not given)	-39
CCOC(=O)c1c(NC(=S)Nc2ccc(C)cc2)sc2c1CCN(Cc1ccccc1)C2	68*
Cc1ccc2nc(-c3cccc(NC(=O)c4cccs4)c3)oc2c1	-6
CC(C)OC(=O)c1c(-c2ccccc2)csc1N	44
SMILES	VHR inh color
CCOc1ccc(N2C(=O)NC(=O)/C(=C\c3ccc(I)o3)C2=O)cc1	20
CCOc1cc(/C=C2\SC(N3CCCCCC3)=NC2=O)ccc1O	3
Cc1nc(N)sc1-c1csc(Nc2ccccn2)n1	51
COc1ccc(C(NC(=O)CC(C)C)NC(=O)CC(C)C)cc1	3
CCOC(=O)c1c(NC(=O)c2cccc(C)c2)sc(C(=O)Nc2ccccc2F)c1C	-8
c1ccc(NC2=Nc3cccc4cccc2c34)cc1	-9
CCOC(=O)c1c(C)nn(Cc2ccccc2)c1N	6
CC1=C(C#N)c2nc(N)c(C#N)c(C)c2/C1=C\c1ccc(-c2cccc(Cl)c2)o1	17
N#C/C(=C/c1cccc(Cl)c1)C(=O)Nc1cccc(Br)c1	-14
CCn1c2ccccc2c2cc(CNCCc3ccc(OC)c(OC)c3)ccc21	20
CC(=O)c1ccc(-n2c(C)ccc2C)cc1	11
Cc1sc(NC(=O)c2cc(-c3cccs3)nc3ccccc23)c(C(N)=O)c1C	88*
COc1ccc(N2C(=O)NC(=O)/C(=C/c3ccc(-c4ccc(C(=O)O)cc4)o3)C2=O)cc1	46
Cc1ccccc1-c1nc(Cc2ccccc2Cl)no1	0
CCOc1ccc(/C=C(/C#N)C(=O)Nc2cccc(Br)c2)cc1OCC	7
O=[N+]([O-])c1ccc(C2Nc3ccc([N+](=O)[O-])cc3C3C=CCC32)cc1 (stereo not given)	-18
O=C(O)CC(Cc1ccccc1)C(=O)O (stereo not given)	-4
COc1ccc(C2CC(=O)C3=C(C2)Nc2ccccc2NC3c2cc3c(cc2Cl)OCO3)cc1 (stereo not given)	-17
O=C(O)C(Cc1ccccc1)N1C(=O)/C(=C/c2ccc(Cl)cc2Cl)SC1=S (stereo not given)	83*
COc1ccccc1OCCOc1c(Cl)cc(/C=N/n2cnnc2)cc1OC	2
CCN(C(=O)c1cccc(C(=O)N(CC)c2ccccc2C)c1)c1ccccc1C	-24
CCC(CO)N=Cc1c(O)n(-c2c(Cl)cccc2Cl)c2ccccc12 (stereo not given)	98*
COc1ccc(N2C(=O)/C(=C/c3ccc(-c4ccc([N+](=O)[O-])c(C)c4)o3)SC2=S)cc1	-53
CCC(Oc1ccccc1)C(=O)Nc1cc(C)ccn1 (stereo not given)	-26
CCCOC(=O)c1c(-c2ccccc2)csc1N	-3
SMILES	VHR inh color
Cc1ccc(-c2nc3ccccc3o2)cc1NC(=O)c1cc(Cl)ccc1Cl	2
O=[N+]([O-])c1cccc(-c2noc(COc3ccc4ccccc4c3)n2)c1	-22
Cn1c(=O)c2c(nc(N/N=C/c3ccccc3Cl)n2Cc2ccccc2)n(C)c1=O	-8
COc1cccc(C(=O)NNC(=O)c2ccc(F)cc2)c1	-37
O=[N+]([O-])c1ccc(Sc2c(-c3ccccc3)nc3ccccn23)cc1	-3
O=C1CC(c2ccccc2)CC2=C1C(c1cccc(Cl)c1Cl)Nc1ccccc1N2 (stereo not given)	2
c1ccc(-n2nnnc2SCc2cccc(CSc3nnnn3-c3ccccc3)n2)cc1	12
O=C(CN(c1cccc(Br)c1)S(=O)(=O)c1ccccc1)Nc1ccccc1	-26
COC(=O)CN1C(=O)/C(=C\c2ccc(Cl)cc2)SC1=S	2
COC(=O)c1ccc(COc2ccc3c(-c4ccccc4)cc(=O)oc3c2C)cc1	-7
O=c1[nH]c(/C=C/c2ccc(N3CCOCC3)c([N+](=O)[O-])c2)c([N+](=O)[O-])c(=O)[nH]1	80*
CSc1ccc(S(=O)(=O)N(CC(=O)Nc2ccc(C(C)=O)cc2)c2ccc(C)cc2)cc1	-13
Cc1cc(Br)ccc1N1C(=O)/C(=C/c2ccc(N(C)C)cc2)C(=O)NC1=S	69*
CC(=O)C12c3ccccc3C(c3ccccc31)C1C(=O)N(c3cc(C(F)(F)F)ccc3Cl)C(=O)C12 (stereo not given)	-22
O=C(N/N=C/c1ccc(/C=N/NC(=O)c2ccc(Br)cc2)cc1)c1ccc(Br)cc1	-2
NC(=O)c1c(-c2ccc(Cl)cc2)csc1N	67*
O=S(=O)(Nc1cc(Cl)c(O)c2ccccc12)c1ccc(F)cc1	55
COc1ccccc1-n1cnc2cc(NC(=O)c3ccc(C)cc3)ccc21	-15
Clc1ccc(N2COc3ccc4ccccc4c3C2)cc1	-10
C=C(CC(Cc1ccccc1)C(=O)O)c1ccccc1 (stereo not given)	97*
CCOC(=O)c1ccccc1NC(=O)c1cccc([N+](=O)[O-])c1C	-15
COc1ccc(OC)c(C2C(C(C)=O)=C(O)C(=O)N2CCN(C)C)c1 (stereo not given)	4
COCCN1C(=O)/C(=C\c2ccc3c(c2)OCO3)C(C(=O)OC)=C1C	-17
Cc1c(C(=O)Nc2ccc3c(c2)Cc2ccccc2-3)cccc1[N+](=O)[O-]	4
CCCCn1c(O)c(C2=c3ccccc3=NC2=O)sc1=S	-8
SMILES	VHR inh color
O=C(Nc1ccccc1C(F)(F)F)c1ccc2ccccc2c1	16
O=C1C2C3C=CC(C2C(=O)N1Cc1ccccc1)C1C(=O)N(Cc2ccccc2)C(=O)C31 (stereo not given)	5
O=C(CN(c1cccc(Br)c1)S(=O)(=O)c1ccccc1)NCCc1ccccc1	-6
Cc1cccc(-c2nnc(NC(=O)Nc3ccc(Cl)c(Cl)c3)s2)c1	-18
COC(=O)c1c(-c2ccc(OC)c(OC)c2)csc1N	-3
COc1ccc(N2C(=O)/C(=C/c3ccc(I)o3)C(=O)NC2=S)cc1	92*
Cc1cc(OCC(=O)Nc2nc(-c3ccccc3)cs2)ccc1Cl	82*
